# Source: paper PMC5540273 (PLoS ONE, 2017)
# Key:
# Conditions in all cases: concentration: 1 μM, replicates: in singlicate; n = 1
# JNK3 = test system: T1, JNK3
# T1 construct: gene MAPK10
# KIT-autoinhibited = test system: KIT-autoinhibited
# KIT = test system: KIT
# LATS1 = test system: LATS1
# LATS2 = test system: LATS2
# LCK = test system: LCK
# LIMK1 = test system: LIMK1
# LIMK2 = test system: LIMK2
# LKB1 = test system: T2, LKB1
# T2 construct: gene STK11
# LOK = test system: T3, LOK
# T3 construct: gene STK10
# LRRK2 = test system: LRRK2
# LTK = test system: LTK
# LYN = test system: LYN
# LZK = test system: T4, LZK
# T4 construct: gene MAP3K13
# MAK = test system: MAK
# MAP3K15 = test system: MAP3K15
# MAP3K1 = test system: MAP3K1
# MAP3K2 = test system: MAP3K2
# MAP3K3 = test system: MAP3K3
# MAP3K4 = test system: MAP3K4
# 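Also: KINOMEscan kinase panel screen.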
SMILES,%Inh (JNK3),%Inh (KIT-autoinhibited),%Inh (KIT),%Inh (LATS1),%Inh (LATS2),%Inh (LCK),%Inh (LIMK1),%Inh (LIMK2),%Inh (LKB1),%Inh (LOK),%Inh (LRRK2),%Inh (LTK),%Inh (LYN),%Inh (LZK),%Inh (MAK),%Inh (MAP3K15),%Inh (MAP3K1),%Inh (MAP3K2),%Inh (MAP3K3),%Inh (MAP3K4)
O=C(Nc1n[nH]c2nc(-c3cccs3)c(Br)cc12)C1CCCC1 [SB-743341],46%,13%,36%,20%,0%,38%,2%,15%,0%,26%,28%,17%,0%,36%,77%,32%,49%,5%,28%,0%
Cn1cncc1C(=O)NC1CCN(c2ccnc(Nc3ccc(F)cc3)n2)C1 (centres unmarked) [GSK1379717],13%,0%,17%,25%,0%,4%,0%,2%,0%,0%,0%,6%,0%,0%,22%,0%,2%,11%,0%,13%
Cc1nccc(-c2c(-c3ccc(F)cc3)ncn2CCCN2CCOCC2)n1.Cl [SB-282975],43%,9%,0%,0%,0%,27%,11%,10%,0%,9%,0%,30%,9%,0%,25%,28%,20%,17%,19%,22%
FC(F)(F)c1ccccc1-c1cc(-c2c[nH]nc2-c2ccccn2)ccn1 [GW679396],40%,0%,3%,0%,0%,17%,0%,0%,11%,0%,1%,5%,0%,11%,35%,0%,11%,0%,0%,24%
